In the library only some 7.5% were active in any assay of this set; here they are far more common.
SMN2 splice enh – qHTS Assay for Enhancers of SMN2 Splice Variant Expression; HEK293 SMN2-luciferase splicing reporter, luminescence, 30-36 h; Potency, µM (highest dose often 46.1 µM), for inactives: at the highest dose activity change, positive = activation, hits mostly activators; hit rate 2.8% among 210,000; further: % of control where 0% means no effect; nearly all actives have a fitted effect of over 55% in size
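qHTS luciferase splicing reporter: luminescence rises when SMN2 exon 7 is included in transfected HEK293 cells. Compound exposure lasted 30-36 h at 37C, with 4.5 mM final sodium butyrate as control, followed by a ONE-Glo read.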
FLuc counter – qHTS profiling assay for firefly luciferase inhibitor/activator using purifed enzyme and Km concentrations of substrates (counterscreen for miR-21 project) | Luciferin 4-monooxygenase (Photinus pyralis), P08659 | purified FLuc, Km substrates, luminescence inhibition | Potency, µM (series often up to 57.5 µM), without a hit: at the highest dose activity change, negative = inhibition, most hits filed as inhibitors | hit rate 6.9% among 360,000;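 further: plate controls were vehicle for no effect and reference inhibitor for full effect; nearly all actives have a fitted effect of over 55% in size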
Target sequence (P08659 whole entry, looked up): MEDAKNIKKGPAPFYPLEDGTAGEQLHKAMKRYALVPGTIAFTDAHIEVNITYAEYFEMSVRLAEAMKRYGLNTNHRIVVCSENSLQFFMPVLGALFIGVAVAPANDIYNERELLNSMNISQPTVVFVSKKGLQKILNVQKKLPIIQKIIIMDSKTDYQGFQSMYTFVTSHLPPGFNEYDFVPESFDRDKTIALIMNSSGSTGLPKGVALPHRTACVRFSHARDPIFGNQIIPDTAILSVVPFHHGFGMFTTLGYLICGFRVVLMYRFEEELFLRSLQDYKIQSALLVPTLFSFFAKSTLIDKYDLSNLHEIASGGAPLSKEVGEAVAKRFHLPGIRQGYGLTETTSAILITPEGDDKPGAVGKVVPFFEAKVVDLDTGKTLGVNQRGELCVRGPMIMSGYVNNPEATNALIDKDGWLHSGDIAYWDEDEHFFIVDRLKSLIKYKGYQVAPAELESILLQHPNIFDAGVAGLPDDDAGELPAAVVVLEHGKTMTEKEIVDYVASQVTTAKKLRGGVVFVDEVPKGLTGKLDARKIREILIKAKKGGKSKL
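Purified P. pyralis luciferase (10nM final) with 10uM D-luciferin and 10uM ATP (Km levels) in 50mM Tris acetate pH 7.5, 10mM Mg acetate, 0.01% Tween-20, 0.05% BSA; qHTS 6-point titration, ~60 µM downward; luminescence read.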
NPC1 prom act – qHTS Assay for NPC1 Promoter Activators; Potency, µM (titrated, usually from 9.22 µM), inactives show top-dose activation, usual class: activators; hit rate 2.4% among 320,000; Huh7 NPC1 promoter luciferase reporter, 24 h; further: % of control where 0% means no effect; nearly all actives have a fitted effect of over 60% in size
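Readout is luciferase luminescence, reflecting NPC1 promoter activation in stably transfected Huh7 cells after 24 h compound exposure at 37 °C in reduced-serum medium with 10% FBS.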
Rab9 promoter act – qHTS Assay for Rab9 Promoter Activators | Huh7 Rab9 promoter-luciferase reporter, luminescence, 24 h | hit rate 2.8% among 320,000 | Potency, µM (top dose mostly 9.22 µM), inactives show at the highest dose activation, negative = inhibition, hits mostly activators | AID 485297, 2010; further: % of control where 0% means no effect; nearly all actives have a fitted effect of over 60% in size
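Luminescence from Amplite-detected luciferase (10 minutes, ambient) reports Rab9 promoter activation. Before that, stable Rab9-luciferase Huh7 cells (1500/well, reduced-serum OP-MEM I plus 10% FBS) were exposed to compound for 24 hours at 37C.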
ELG1 genotoxic – qHTS screen for small molecules that induce genotoxicity in human embryonic kidney (HEK293T) cells expressing luciferase-tagged ELG1. HEK293T ELG1-luciferase reporter, luminescence, 16 h. Potency, µM (highest dose often 46 µM), for inactives: at the top dose activity change, positive = activation, most hits filed as activators. hit rate 1.3% among 330,000. AID 504466, 2011; further: % of control where 0% means no effect; nearly all actives have a fitted effect of over 60% in size
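Reporter readout depends on ELG1 protein level, which increases with genetic stress. After 16 hr compound exposure at 37 °C, luciferase activity was quantified using ONE-Glo.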
KinaseGlo FLuc – Counterscreen for Luciferase (Kinase-Glo TM) Inhibition; hit rate 0.28% among 200,000; Potency, µM (doses to about 38.3 µM), without a hit: at the highest dose activity change, negative = inhibition, actives largely listed as inhibitors; Kinase-Glo luciferase, ATP luminescence, 8 min; Luciferin 4-monooxygenase (Photuris pensylvanica), Q27757; further: on the % scale 0 is the no-effect control and ±100 the full control effect; nearly all actives have a fitted effect of over 60% in size
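Inhibition of Kinase-Glo luciferase light generation was assessed at 10 uM ATP in pH 7.2 imidazole buffer, with luminescence measured after eight minutes at ambient temperature.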
The depositor's hits bear a star; ? = inconclusive; . = not tested or not shown; [ ] = another dose, or the depositor's remark. The call rests on the fitted dose curve; in most records, active means well fitted curve in the direction sought with a large enough effect; inconclusive means small, poorly fitted or top-dose-only effect, or another doubt; inactive means no such curve, though single readings can be large; an effect the other way counts as inactive or inconclusive. Potency means the concentration at half of the fitted maximal effect.

SMILES	SMN2 splice enh	FLuc counter	NPC1 prom act	Rab9 promoter act	ELG1 genotoxic	KinaseGlo FLuc
CCOc1ccc(C(=O)Nc2ccc(N3CCN(C)CC3)cc2)cc1Br	-6%	6µM*	28%	-3%	10%	-3%
CCOC(=O)N1CCC(NC(=O)c2c(C)nn(-c3cccc(C)c3)c2-n2cccc2)CC1	.	4%	.	.	.	.
COc1ccc(/C=N/NC(=O)Nc2nonc2N)cc1	10µM*	?	14%	25%	?	-4%
CCN1CCOC(=O)C1CC(=O)Nc1cc(C)cc(C)c1 (stereo unspecified)	10%	-6%	.	.	.	.
O=C(COc1ccc(S(=O)(=O)NCc2ccccc2)cc1Cl)NCc1ccncc1	.	-2%	-1%	?	-3%	.
Cc1nc2ccc(NC(=O)c3cc([N+](=O)[O-])cc([N+](=O)[O-])c3Cl)cc2s1	2%	12µM*	-26%	-36%	?	0%
c1ccc2nc(-c3nc4ccccc4o3)ccc2c1	.	0.24µM*	?	3.2µM*	?	1µM*
COCC(C)n1c(C)cc(C(=O)CSc2nnc(N)s2)c1C (stereo unspecified)	?	8.5µM*	?	4µM*	8.2µM*	-4%
O=C(NCCCN1CCCC1=O)c1cc2c(s1)CCCCC2	.	17µM*	29%	?	?	.
Nn1c(-c2ccccc2Cl)nnc1-c1ccccc1Cl	?	0.95µM*	3.5µM*	4µM*	?	-9%
CC(C)OC(=O)[C@H]1O[C@H](CCCCOCc2ccccc2)[C@@H](C)[C@H]2O[C@H]21	-4%	.	.	.	.	-2%
COC(=O)c1ccc(OCCOc2ccccc2)cc1	-5%	15µM*	15%	?	?	-2%
Cc1cccc(/C(N)=N/OC(=O)c2cccnc2)c1	.	9.5µM*	?	4µM*	?	-28%
C=CC[C@@H](CC(=O)NCCO)C(=O)N[C@@H](COC(=O)[C@@H](CC=C)CC(=O)OC(C)(C)C)Cc1c[nH]c2ccccc12	.	.	.	.	-4%	.
Cc1ccc(-c2cc(C(=O)N/N=C/c3c(C)nn(C)c3C)c3ccccc3n2)c(C)c1	-2%	?	0%	7%	5%	17%
COc1ccc(-c2nc(CSCC(=O)N3CCN(c4cccc(C)c4C)CC3)c(C)o2)cc1OC	.	-18%	.	.	.	.
CC(C)c1ccc(OCc2ccc(C(=O)NN3CCN(C)CC3)o2)cc1	14µM*	?	2.2µM*	2.5µM*	?	4%
Cc1ccccc1-c1nc2sc3c(c2c(=O)n1N)CCCC3	-60%	6.7µM*	18%	23%	2.9µM*	-2%
Cc1cc(C(=O)NCCc2ccccc2)ccc1[N+](=O)[O-]	11µM*	13µM*	2.2µM*	4µM*	?	4%
CCCc1cc(C(=O)N/N=C/c2cccn2C)cs1	.	17µM*	?	?	18µM*	.
CCOC(=O)C1CCN(C(=O)COC(=O)CNC(=O)c2sc3ccccc3c2Cl)CC1	.	9.5µM*	-2%	-3%	0%	.
Cc1ccc(/C=N/NC(=O)c2ccc(N(C)S(=O)(=O)c3ccccc3)cc2)cc1	.	8.5µM*	-1%	0%	-38%	.
CCSc1nnc(NC(=O)c2ccc3c(c2)OCO3)s1	10µM*	6.7µM*	2.5µM*	1.6µM*	2.1µM*	-3%
S=c1[nH]nc(-c2cc(-c3ccccc3)n[nH]2)n1/N=C/c1ccccc1	.	?	-3%	2%	1%	.
CC(C)C(=O)Nc1cccc(C(=O)Nc2nnc(CC(C)(C)C)s2)c1	-17%	?	.	.	.	.
SMILES	SMN2 splice enh	FLuc counter	NPC1 prom act	Rab9 promoter act	ELG1 genotoxic	KinaseGlo FLuc
CSCCC(NC(=O)c1ccccc1Cl)C(=O)N(C)Cc1cccs1 (stereo unspecified)	.	-8%	1%	11%	-7%	.
COc1ccccc1-c1nnc(NC(=O)c2ccc3c(c2)OCO3)s1	?	1%	-7%	-13%	13%	-2%
COc1ccccc1CC(=O)Nc1ccc2nc(C)sc2c1	.	17µM*	17%	21%	?	.
COc1ccc(C(=O)Nc2ccc(CN3CCOCC3)cc2)cc1Br	.	15µM*	3%	-1%	2%	.
CC(C)(C)c1csc(NC(=O)C2COc3ccccc3O2)n1 (stereo unspecified)	.	15µM*	?	?	?	.
Cc1c(CCC(=O)NCC(=O)NCC(=O)O)c(=O)oc2cc3oc4c(c3cc12)CCCC4	.	21µM*	-4%	1%	0%	.
COc1ccc(C(=O)Nc2ccc(N3CCCC3)cc2)cc1OC	.	5.4µM*	3.5µM*	4µM*	?	.
COc1ccc(C(=O)/C=C/Nc2ccc(S(=O)(=O)Nc3ncccn3)cc2)cc1	17%	?	6%	3%	6%	3%
O=C(COc1ccccc1)Nc1cccc(-c2cn3cccnc3n2)c1	.	15µM*	14%	?	-7%	.
O=C(Oc1ccccc1Cl)c1cc(-c2ccc3c(c2)OCCO3)on1	.	2.7µM*	.	.	.	.
CCN(CC(=O)NCCCN1CCOCC1)S(=O)(=O)c1ccc(F)cc1	.	3%	-7%	1%	-2%	.
Cn1c(=S)[nH]c2scc(-c3cccs3)c2c1=O	12%	?	-12%	3%	-6%	-4%
COc1ccc(N2CC(C(=O)N(CC(C)C)c3c(N)n(Cc4ccccc4)c(=O)[nH]c3=O)CC2=O)c(OC)c1 (stereo unspecified)	.	7%	-4%	-5%	0%	.
Cc1ccc(CNC(=O)Cn2ncn3cccc3c2=O)cc1	.	13µM*	?	2.5µM*	?	.
CS(=O)(=O)Nc1ccc(C(=O)Nc2ccc3c(c2)OCCO3)cc1	?	19µM*	?	?	?	6%
CCCCN(C)CCCNC(=O)Cn1ncc2c3ccccc3n(Cc3cc(C)ccc3C)c2c1=O	?	1%	.	.	.	.
CCOC(=O)c1ccc(CN(Cc2ccc(F)cc2)S(=O)(=O)c2ccc(F)c(C(=O)Nc3ccccc3C(F)(F)F)c2)cc1	.	-2%	.	.	.	.
CC(/C=C/c1ccc2c(c1)OCO2)=N\NC(=O)c1cccc([N+](=O)[O-])c1	-23%	-8%	1%	-6%	3%	-3%
COc1cccc(-c2cncnc2-n2ccnc2)c1	18%	.	.	.	.	-6%
C/C(=N\Nc1cc(C)nc(NCc2ccccc2)n1)c1cccc([N+](=O)[O-])c1	.	12µM*	1%	-5%	-2%	.
O=C(CCCCn1c(=O)c2ccccc2n(Cc2cccc(F)c2)c1=O)NCCc1ccccc1	0%	-9%	.	.	.	.
COc1ccc(CCNC(=O)Cc2cc(OC)c(OC)cc2[N+](=O)[O-])cc1OC	16%	8%	-4%	-9%	-4%	3%
Cc1csc(=O)n1CC(=O)Nc1ccc(Cl)cc1F	.	4%	-1%	-3%	0%	.
